Results as given in PubChem BioAssay AID1159580 (chemical genetic matrix, 2015).
“And” between values parts separate entries of the source, which are not always exact repeats. Identical values can stand only once. Out of some 5,500 compounds screened, about 2,000 (36%) were called active. About 18% were inconclusive and are not listed. Cut-off read from the data, not from the text of the source: active = normalized growth mostly below about 0.91 (no sharp cut-off); inconclusive = no clear call, values can overlap the other calls; inactive = mostly above about 0.92. Some of the results follow.

Assay: chemical genetic growth profiling, strain panel (AID 1159580);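 note: tested at 20 µM; growth read once vehicle control cultures reached saturation at 30 °C; 1 = growth at the plate median or of vehicle wells; lower values mean less growth of the strain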
Details: S. cerevisiae deletion strains, growth OD

Measured: normalized growth

CC(=O)N(O)CCCCCNC(=O)CCC(=O)N(O)CCCCCNC(=O)CCC(=O)N(O)CCCCCN
active: locus YBR021W, strain FUR4, stronger effect = lower value 0.845
inactive: locus YAL013W, strain DEP1, stronger effect = lower value 0.997 | locus YAL021C, strain ccr4, stronger effect = lower value 0.959 | locus YAL026C, strain drs2, stronger effect = lower value 1 | locus YAL030W, strain snc1, stronger effect = lower value 1 | locus YBL061C, strain skt5, stronger effect = lower value 1 | locus YBR009C, strain hhf1, stronger effect = lower value 1 | locus YBR023C, strain chs3, stronger effect = lower value 1.02 | locus YBR171W, strain sec66, stronger effect = lower value 1.01 | locus YBR229C, strain ROT2, stronger effect = lower value 1.01 | locus YBR231C, strain swc5, stronger effect = lower value 0.967 | locus YBR279W, strain paf1, stronger effect = lower value 0.99 | locus YCL011C, strain gbp2, stronger effect = lower value 1.04 | locus YCL016C, strain dcc1, stronger effect = lower value 1.03 | locus YCL029C, strain bik1, stronger effect = lower value 1.04 | locus YCL069W, strain vba3, stronger effect = lower value 0.994 | locus YCR088W, strain abp1, stronger effect = lower value 1.02 | locus YDL005C, strain med2, stronger effect = lower value 1.01 | locus YDL035C, strain GPR1, stronger effect = lower value 0.987 | locus YDL040C, strain nat1, stronger effect = lower value 1 | locus YDL074C, strain BRE1, stronger effect = lower value 0.907 | locus YDL101C, strain DUN1, stronger effect = lower value 1.01 | locus YDL185W, strain tfp1, stronger effect = lower value 0.967 | locus YDL192W, strain arf1, stronger effect = lower value 1.01 | locus YDR001C, strain nth1, stronger effect = lower value 1.03 | locus YDR069C, strain doa4, stronger effect = lower value 0.978 | locus YDR101C, strain arx1, stronger effect = lower value 1.04 | locus YDR137W, strain rgp1, stronger effect = lower value 1.12 | locus YDR150W, strain NUM1, stronger effect = lower value 1.01 | locus YDR159W, strain sac3, stronger effect = lower value 1.05 | locus YDR162C, strain NBP2, stronger effect = lower value 0.997 | locus YDR195W, strain ref2 1.03 | locus YDR297W, strain sur2, stronger effect = lower value 0.997 | locus YDR318W, strain mcm21, stronger effect = lower value 1.02 | locus YDR334W, strain swr1, stronger effect = lower value 0.998 | locus YDR335W, strain msn5, stronger effect = lower value 0.987 | locus YDR388W, stronger effect = lower value 1.02 | locus YDR392W, strain spt3, stronger effect = lower value 1.2 | locus YDR502C, strain sam2, stronger effect = lower value 1.04 | locus YEL003W, strain gim4, stronger effect = lower value 0.961 | locus YEL037C, strain rad23, stronger effect = lower value 0.997 | locus YEL061C, strain CIN8 (second series), stronger effect = lower value 1.01 | locus YEL061C, strain CIN8, stronger effect = lower value 1.01 | locus YER015W, strain faa2, stronger effect = lower value 0.944 | locus YER016W, strain bim1, stronger effect = lower value 1.01 | locus YER110C, stronger effect = lower value 1.01 | locus YER111C, strain swi4, stronger effect = lower value 0.973 | locus YER155C, strain BEM2 (second series), stronger effect = lower value 1.06 | locus YER155C, strain BEM2, stronger effect = lower value 1.04 | locus YER167W, strain BCK2, stronger effect = lower value 1.05 | locus YFR010W, strain ubp6, stronger effect = lower value 0.986 | locus YGL078C, strain dbp3, stronger effect = lower value 1.07 | locus YGL086W, strain mad1, stronger effect = lower value 1.01 | locus YGL167C, strain pmr1, stronger effect = lower value 0.978 | locus YGL173C, strain kem1, stronger effect = lower value 0.99 | locus YGL227W, strain vid30, stronger effect = lower value 1.02 | locus YGL240W, strain doc1, stronger effect = lower value 1.01 | locus YGL248W, strain PDE1, stronger effect = lower value 0.987 | locus YGL253W, strain hxk2, stronger effect = lower value 0.989 | locus YGR078C, strain PAC10, stronger effect = lower value 0.983 | locus YGR135W, strain pre9, stronger effect = lower value 0.994 | locus YGR252W, strain gcn5, stronger effect = lower value 0.771 | locus YHR013C, strain ard1, stronger effect = lower value 0.984 | locus YHR027C, strain rpn1, stronger effect = lower value 0.94 | locus YHR030C, strain SLT2, stronger effect = lower value 1.02 and 1.05 | locus YHR079C, strain IRE1 (second series), stronger effect = lower value 1.02 | locus YHR079C, strain IRE1, stronger effect = lower value 1.05 | locus YHR094C, strain hxt1, stronger effect = lower value 1.02 | locus YHR129C, strain ARP1, stronger effect = lower value 1.01 | locus YHR142W, strain chs7, stronger effect = lower value 0.981 | locus YHR200W, strain rpn10, stronger effect = lower value 1.03 | locus YIL066C, strain RNR3, stronger effect = lower value 1.01 | locus YIL073C, strain SPO22, stronger effect = lower value 0.95 | locus YIL125W, strain kgd1, stronger effect = lower value 1.04 | locus YIR030C, strain dcg1, stronger effect = lower value 1.03 | locus YJL092W, strain hpr5, stronger effect = lower value 1.03 | locus YJL095W, strain BCK1 (second series), stronger effect = lower value 1.01 | locus YJL095W, strain BCK1, stronger effect = lower value 0.959 and 1.05 | locus YJL115W, strain asf1, stronger effect = lower value 1.01 | locus YJL129C, strain trk1, stronger effect = lower value 1.01 | locus YJL134W, strain LCB3, stronger effect = lower value 1.01 | locus YJL154C, strain vps35, stronger effect = lower value 1.01 | locus YJL164C, strain tpk1, stronger effect = lower value 1.03 | locus YJL166W, strain qcr8, stronger effect = lower value 1.02 | locus YJL168C, strain set2, stronger effect = lower value 1.01 | locus YJL187C, strain SWE1 (second series), stronger effect = lower value 0.975 | locus YJL187C, strain SWE1, stronger effect = lower value 0.987 | locus YJR043C, strain POL32, stronger effect = lower value 1.02
